This is a sample that favours compounds with a hit; in the whole collection about 3.7% have one here.
Anthrax LF prot – anthrax lethal factor protease inhibition; multiplex microsphere protease cleavage assay, LF; inhibition, % at 10 µM; actives 0.12% (n = 360,000)
Target sequence (P15917 whole entry, looked up): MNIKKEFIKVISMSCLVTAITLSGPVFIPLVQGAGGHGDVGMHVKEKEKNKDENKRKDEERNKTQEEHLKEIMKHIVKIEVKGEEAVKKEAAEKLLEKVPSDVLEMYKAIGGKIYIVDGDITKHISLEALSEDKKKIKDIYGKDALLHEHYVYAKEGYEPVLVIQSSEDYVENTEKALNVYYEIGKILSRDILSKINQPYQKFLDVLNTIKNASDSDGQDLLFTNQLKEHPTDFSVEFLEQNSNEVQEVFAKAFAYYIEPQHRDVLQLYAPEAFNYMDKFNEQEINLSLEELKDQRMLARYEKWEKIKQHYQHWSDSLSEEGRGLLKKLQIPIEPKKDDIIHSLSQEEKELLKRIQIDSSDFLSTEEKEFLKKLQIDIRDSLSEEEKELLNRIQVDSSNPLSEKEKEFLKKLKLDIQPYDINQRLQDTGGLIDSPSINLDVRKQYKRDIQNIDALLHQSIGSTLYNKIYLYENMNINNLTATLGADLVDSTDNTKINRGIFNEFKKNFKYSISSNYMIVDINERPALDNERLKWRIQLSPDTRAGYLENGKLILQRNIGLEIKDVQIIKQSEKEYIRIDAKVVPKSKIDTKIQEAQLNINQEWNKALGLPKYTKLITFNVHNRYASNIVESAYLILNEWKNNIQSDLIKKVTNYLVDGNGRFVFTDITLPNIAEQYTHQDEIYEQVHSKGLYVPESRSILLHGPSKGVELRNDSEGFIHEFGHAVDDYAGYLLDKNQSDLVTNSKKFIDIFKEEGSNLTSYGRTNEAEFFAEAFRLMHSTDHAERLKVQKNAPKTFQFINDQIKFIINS
Bead autofluor – counter-screen for toxin protease inhibitors: compound fluorescence. actives 3.1% (n = 360,000). fluorescence intensity (concentration not given with the values). compound autofluorescence counterscreen, microsphere flow cytometry; stronger effect = higher value; in the data active = fluorescence intensity above about 16000; inconclusive = no clear call, values can overlap the other calls
BoNT A protease – BoNT A light chain protease inhibition | multiplex microsphere protease substrate cleavage, flow cytometry | inhibition, % at 10 µM | actives 0.17% (n = 360,000)
BJeLR viability – BJeLR cell viability loss. AID 1554. BJeLR (HRASV12) viability, CellTiter-Glo ATP luminescence, 48 h. inhibition, % (no concentration beside the values). actives 0.17% (n = 300,000); in the data active = inhibition above about 50%; inconclusive = no clear call, values can overlap the other calls
Vc quorum ag – inducers of Vibrio cholerae quorum light production without autoinducers | V. cholerae BH1578 lux reporter, luminescence, 6 h | actives 0.16% (n = 350,000) | AID 588436 | activation, % at 18.7 µM; in the data active = activation mostly above about 9.7%, no sharp cut-off; inconclusive = no clear call, values can overlap the other calls; inactive = mostly below about 3.7%
BoNT F protease – BoNT F light chain protease inhibition | Multiplex microsphere protease cleavage assay, flow cytometry | inhibition, % at 10 µM | actives 0.22% (n = 360,000); in the data active = inhibition above about 35%, passing the limit was not always enough; inconclusive = no clear call, values can overlap the other calls
Hits are given with their value. Cut-off read from the data, not from the text of the source, unless noted: active = inhibition above about 30%; inconclusive = no clear call, values can overlap the other calls; inactive = below that.

For OCC#CCSc1nnc(-c2ccncc2)o1 the results were Anthrax LF prot inactive, Bead autofluor inconclusive, BoNT A protease inactive, BJeLR viability inactive and BoNT F protease inactive.
For COCC(=O)Nc1ccc(S(=O)(=O)Nc2onc(C)c2C)cc1 the results were Anthrax LF prot inactive, Bead autofluor inactive, BoNT A protease inactive, Vc quorum ag inactive and BoNT F protease inactive.
Screening COc1ccccc1CN1CCCCC1c1cccnc1 (stereo not given) returned Anthrax LF prot inactive, Bead autofluor 22672, BoNT A protease inactive, BJeLR viability inactive, Vc quorum ag inactive and BoNT F protease inactive.
For COc1ccc(OCCN2C(=O)c3ccccc3C2=O)cc1 the results were Anthrax LF prot inactive, Bead autofluor inactive, BoNT A protease inactive, BJeLR viability inactive, Vc quorum ag inactive and BoNT F protease inactive.
Screening CCOC(=O)C1CCCN(C(=O)c2sc(-c3ccccc3)nc2C)CC1 (stereo not given) returned Anthrax LF prot inactive, Bead autofluor inactive, BoNT A protease inactive, Vc quorum ag inactive and BoNT F protease inactive.
`COc1ccc(OCCNC(=O)c2ccc3nc(C)c(N(C)C(=O)CCc4ccccc4)n3c2)cc1` gave Anthrax LF prot inactive, Bead autofluor inactive, BoNT A protease inactive, Vc quorum ag inactive and BoNT F protease inactive.
CC(C)(C)c1ccc(C(=O)CC(=O)c2cc(Cl)ccc2O)cc1 was read as Anthrax LF prot inactive, Bead autofluor 21100, BoNT A protease inactive, BJeLR viability inactive, Vc quorum ag inactive and BoNT F protease inactive.
Screening CCOc1cc2c3c(c1)C1(OCCO1)C(=O)N3C(C)(C)CC2C (stereo not given) returned Anthrax LF prot inactive, Bead autofluor inactive, BoNT A protease inactive, BJeLR viability inactive, Vc quorum ag inactive and BoNT F protease inactive.
O=C(CCN1CCCCC1)c1ccccc1 was read as Anthrax LF prot inactive, Bead autofluor 16441, BoNT A protease inconclusive, BJeLR viability inactive, Vc quorum ag inactive and BoNT F protease inactive.
COc1ccc(C(=O)OCC(=O)NC2CC2)cc1 was read as Anthrax LF prot inactive, Bead autofluor inactive, BoNT A protease inactive, Vc quorum ag inactive and BoNT F protease inactive.
`O=C(NCc1ccc(N2CCCC2=O)cc1)c1cnccn1` gave Anthrax LF prot inactive, Bead autofluor inactive, BoNT A protease inactive, BJeLR viability inactive, Vc quorum ag inactive and BoNT F protease inactive.
COc1ccccc1NC(=O)Nc1cnccn1 was read as Anthrax LF prot inactive, Bead autofluor inactive, BoNT A protease inactive, BJeLR viability inactive, Vc quorum ag inactive and BoNT F protease inactive.
`CC(C)(C)S(=O)(=O)c1cnc(-c2ccc(Cl)cc2)nc1N` gave Anthrax LF prot inactive, Bead autofluor inactive, BoNT A protease inactive, BJeLR viability inactive, Vc quorum ag inactive and BoNT F protease inactive.
O=C(CCC(=O)NC1CCN(Cc2ccccc2)CC1)NCc1ccco1 was read as Anthrax LF prot inactive, Bead autofluor 23478, BoNT A protease inconclusive, BJeLR viability inactive, Vc quorum ag inactive and BoNT F protease inactive.
Screening Cc1ccc(NC(=O)Nc2ncccc2C)cc1 returned Anthrax LF prot inactive, Bead autofluor inactive, BoNT A protease inactive, BJeLR viability inactive, Vc quorum ag inactive and BoNT F protease inactive.
For C/C(Cn1cnc([N+](=O)[O-])n1)=N\NC(=O)c1ccc(F)cc1 the results were Anthrax LF prot inactive, Bead autofluor inactive, BoNT A protease inactive, BJeLR viability inactive, Vc quorum ag inactive and BoNT F protease inactive.
Screening CC1=C(C(=O)N(C(C)C)C(C)C)CC(CC(=O)NCCN2CCOCC2)C(=O)N1Cc1ccc(C(C)(C)C)cc1 (stereo not given) returned Anthrax LF prot inactive, Bead autofluor inactive, BoNT A protease inactive and BoNT F protease inactive.
`COc1ccc(NC(=O)Nc2ccc3c(c2)C(=O)N([C@H](C)CO)C[C@@H](C)[C@@H](CN(C)C(=O)C2CCCCC2)OCCCC[C@H](C)O3)cc1` gave Anthrax LF prot inactive, Bead autofluor inactive, BoNT A protease inactive, Vc quorum ag inactive and BoNT F protease inactive.
CCc1ccc(-c2nc(CN3CCC(C(=O)NCc4ccccc4OC)CC3)c(C)o2)cc1 was read as Anthrax LF prot inactive, Bead autofluor 25156, BoNT A protease inconclusive, BJeLR viability inactive, Vc quorum ag inactive and BoNT F protease inactive.
Screening O=C(NCc1ccc2c(c1)OCO2)c1ccc2c(c1)C(=O)N(Cc1cccnc1)C2=O returned Anthrax LF prot inactive, Bead autofluor inactive, BoNT A protease inactive, BJeLR viability inactive, Vc quorum ag inactive and BoNT F protease inactive.
`CCCN1C(=O)CN(C2CCCCCC2)C(=O)C1c1ccc(C)cc1` (stereo not given) gave Anthrax LF prot inactive, Bead autofluor 23066, BoNT A protease inactive, BJeLR viability inactive, Vc quorum ag inactive and BoNT F protease inactive.
Screening Cc1nc(NCC2CCCO2)c2oc3ccccc3c2n1 (stereo not given) returned Anthrax LF prot inactive, Bead autofluor 21375, BoNT A protease inactive, BJeLR viability inactive, Vc quorum ag inactive and BoNT F protease inactive.
For CCCS(=O)(=O)NC(=O)C1(C)CCCN(C(=O)C(C)(C)Oc2ccc(Cl)cc2)C1 (stereo not given) the results were Anthrax LF prot inactive, Bead autofluor inactive, BoNT A protease inactive, Vc quorum ag inactive and BoNT F protease inactive.
For COc1cccc(OCC(=O)Nc2cc(NC(=O)COc3cccc(OC)c3)cc(C(=O)O)c2)c1 the results were Anthrax LF prot inactive, Bead autofluor inactive, BoNT A protease inactive, BJeLR viability inactive, Vc quorum ag 41.9 and BoNT F protease inactive.
CN(C)/C=C/C(=O)c1cnc(-c2cccc(Cl)c2)s1 was read as Anthrax LF prot inactive, Bead autofluor inactive, BoNT A protease inactive, BJeLR viability inactive, Vc quorum ag inactive and BoNT F protease 42.3.
CC(C)OCCCNC(=O)c1cccs1 was read as Anthrax LF prot inactive, Bead autofluor 22575, BoNT A protease inactive, BJeLR viability inactive, Vc quorum ag inactive and BoNT F protease inactive.
`Cc1cc2oc(=O)cc(CN3CCCCCCC3)c2cc1Cl` gave Anthrax LF prot inactive, Bead autofluor inactive, BoNT A protease inactive and BoNT F protease inactive.
`COc1ccc(Cl)cc1NC(=O)c1cccc([N+](=O)[O-])c1O` gave Anthrax LF prot inactive, Bead autofluor inactive, BoNT A protease inactive and BoNT F protease inactive.
O=[N+]([O-])c1cccnc1N1CCCCC1 was read as Anthrax LF prot inactive, Bead autofluor 22095, BoNT A protease inactive, BJeLR viability inactive, Vc quorum ag inactive and BoNT F protease inactive.
For N=c1c(S(=O)(=O)c2ccccc2)cc2c(=O)n3ccccc3nc2n1CCCN1CCOCC1 the results were Anthrax LF prot inactive, Bead autofluor inactive, BoNT A protease inactive, BJeLR viability inactive, Vc quorum ag inactive and BoNT F protease inactive.
`COc1ccc(OCCCC(=O)Nc2ccc3c(c2)OCO3)cc1` gave Anthrax LF prot inactive, Bead autofluor 16175, BoNT A protease inactive, BJeLR viability inactive, Vc quorum ag inactive and BoNT F protease inactive.
COC(=O)c1ccc(CSc2nc(N)cc(N)n2)cc1 was read as Anthrax LF prot inactive, Bead autofluor 23371, BoNT A protease inactive, BJeLR viability inactive, Vc quorum ag inactive and BoNT F protease inactive.
